PostGolgi ctrl = growth of the yeast control strain, post-Golgi counter-screen | efflux-deficient yeast background strain, growth absorbance A615, 16 h | inhibition, % at 10 µM | 98,000 compounds, 5% hits
CYP2C19 inh = inhibitors of human CYP2C19. CYP2C19 Supersomes, luciferin-H EGE luminescence, 30 min. 96,000 compounds, 21% hits. inhibition, % at 5 µM;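 active = CYP2C19 inhibition above a set limit at 5 µM in the primary screen, cut at about 50% in these data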;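 also: plate controls were negative control wells for no effect and 2.5 mM tranylcypromine positive control for full effect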
Target sequence (P33261 whole entry, looked up): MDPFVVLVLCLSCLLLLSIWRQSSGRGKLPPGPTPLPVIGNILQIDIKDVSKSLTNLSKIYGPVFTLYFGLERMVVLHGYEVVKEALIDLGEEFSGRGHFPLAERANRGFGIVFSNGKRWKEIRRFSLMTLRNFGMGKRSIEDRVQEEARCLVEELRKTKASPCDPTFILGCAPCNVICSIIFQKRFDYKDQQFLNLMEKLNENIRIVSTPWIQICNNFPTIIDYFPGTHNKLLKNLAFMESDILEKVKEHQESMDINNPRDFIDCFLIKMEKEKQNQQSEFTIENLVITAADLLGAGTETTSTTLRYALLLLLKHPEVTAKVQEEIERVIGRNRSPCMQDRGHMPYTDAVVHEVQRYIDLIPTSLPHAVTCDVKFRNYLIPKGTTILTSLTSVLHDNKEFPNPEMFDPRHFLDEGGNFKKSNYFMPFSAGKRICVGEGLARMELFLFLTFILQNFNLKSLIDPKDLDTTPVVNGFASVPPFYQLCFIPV
CYP2C9 inhib = inhibitors of human CYP2C9; P11712; CYP2C9 Supersomes, luciferin-H conversion, luminescence; inhibition, % at 5 µM; 96,000 compounds, 20% hits; AID 777;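 active = blocking of liver enzyme CYP2C9 beyond about 50% at 5 µM, limit read from the data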
CYP2C9 act = CYP2C9 (human) activation; activation factor at 5 µM; 96,000 compounds, 1.4% hits; P11712; recombinant CYP2C9, luciferin-H conversion, luminescence; active compounds read high; factor 1 = untreated enzyme, 0 = blocked; AID 1024;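 active = activation factor of 2 or more for CYP2C9 at a 5 µM dose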;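 also: 0 = sulfaphenazole-blocked wells and 1 = vehicle-only wells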
PostGolgi yeast = growth inhibition of a yeast mutant, post-Golgi transport screen | post-Golgi transport phenotypic cell assay | inhibition, % at 10 µM | 98,000 compounds, 0.9% hits;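 also: yeast cells grown in 1536-well plates; yeast grown about 18 h at 30C before absorbance read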
CYP2C19 act = increases human CYP2C19 enzyme activity. P33261. recombinant CYP2C19, luciferin-H EGE luminescence; active compounds read high; 0 = fully inhibited enzyme, 1 = untreated enzyme. activation factor at 5 µM. 96,000 tested, under 10 active. AID 1025;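 active = activation factor of at least 2 at 5 µM in the primary screen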;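 also: 0 = wells with 2.5 mM tranylcypromine and 1 = vehicle-only wells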
The depositor's hits bear a star; / = no result shown. Shown are actives, neighbours in structure and some others; about 32% of the full set was active somewhere. Rule as the data show it, unless noted: active = inhibition above about 30%; inactive = the rest.

SMILES	PostGolgi ctrl	CYP2C19 inh	CYP2C9 inhib	CYP2C9 act	PostGolgi yeast	CYP2C19 act
CCc1cccc2c(=O)c(C(=O)N3CCOCC3)c[nH]c12	4.7	-3.9	-3.8	1	0.5	1
Clc1ccc(Cc2noc(CN3CCN(c4ccccc4)CC3)n2)c(Cl)c1	4.2	11.3	14.5	0.9	-2.7	0.9
CCN(CC(=O)Nc1ccc(OC)c(OC)c1)S(=O)(=O)c1ccc(C)cc1	6.3	10.0	11.5	0.9	9.8	0.9
CC(NC(=O)c1cc(-c2ccc(Br)cc2)on1)c1ccccc1 (stereo unspecified)	1.2	3.5	19.3	0.8	-2.8	1
O=C(Nc1ccncc1)c1ccc2c(c1)OCCO2	2.3	76.6*	50.1*	0.5	-7.1	0.2
CCN(CC)S(=O)(=O)c1cccc(S(=O)(=O)N2CCCCC2)c1	-0.2	45.9	53.3*	0.5	9.8	0.5
COc1ccc(S(=O)(=O)CC(O)CN2CCCC2=O)cc1 (stereo unspecified)	19.5	-7.6	-18.2	1.2	14.7	1.1
CC(Sc1nnc(CNc2cccc3ccccc23)n1-c1ccccc1)C(=O)N/N=C/c1ccco1 (stereo unspecified)	10.3	15.0	13.2	0.9	0.5	0.8
Cc1ccc(NC(=O)CN(C)S(=O)(=O)c2cccc3cccnc23)cc1	-0.7	41.1	77.8*	0.2	-8.6	0.6
Cc1c(CCO)c(=O)n(C)n1C(=O)c1ccc(Cl)cc1	1.4	55.8*	4.4	1	5.2	0.4
Cc1cc(C(=O)CC#N)c(C)n1-c1ccc(OC(F)F)cc1	0.9	90.6*	79.0*	0.2	-4.1	0.1
CCOC(=O)C1CCCN(c2c(NCCc3ccc(S(N)(=O)=O)cc3)c(=O)c2=O)C1 (stereo unspecified)	5.6	-7.8	3.2	1	-2.0	1.1
CCn1c(SCC(=O)Nc2ccc(OCc3ccccc3)cc2)nnc1-c1ccco1	/	6.9	28.3	0.7	/	0.9
O=C(O)CCn1c(=O)sc2ccccc21	-2.7	-13.3	-2.1	1	2.1	1.1
CCN(CC)c1ccc(C2Nc3cccc4cccc(c34)N2)c(O)c1	/	24.2	-15.7	1.2	/	0.8
CCCCCCOC(=O)c1ccccc1NC(=O)/C=C/C(=O)O	8.9	3.7	21.9	0.8	-2.4	1
CN(CCOC(=O)c1cccc(Br)c1)C(C)(C)C	6.8	24.7	60.3*	0.4	3.1	0.8
CCN1C(=O)C2(C(C#N)=C(N)Oc3n[nH]c(-c4ccccc4)c32)c2ccccc21 (stereo unspecified)	-11.2	1.7	12.8	0.9	-0.7	1
CCN1CCN(S(=O)(=O)c2cc(C)c(OC)cc2C)CC1	16.2	28.2	-74.3	1.7	4.5	0.7
CCC1C(=O)Nc2nc(-c3ccccc3)c(-c3ccccc3)n2N=C1C (stereo unspecified)	42.2*	-3.3	20.5	0.8	-2.3	1
O=C(O)Cc1ccc(C(=O)c2cccs2)s1	3.4	8.4	4.4	1	-1.3	0.9
O=C(NCc1cccnc1)c1ccc(=O)oc1	3.8	-11.2	-3.4	1	-0.6	1.1
Cc1cc2ncn(-c3ncnc4sc(C)c(C)c34)c2cc1C	25.7	91.4*	83.2*	0.2	-5.3	0.1
COc1ccc(CC(=O)Nc2nc3ccc(F)cc3s2)cc1S(=O)(=O)N1CCOCC1	2.6	75.4*	74.9*	0.3	-0.5	0.2
O=C(COC(=O)c1ccncc1)Nc1cc(Cl)ccc1Cl	7.5	66.3*	90.2*	0.1	3.3	0.3
SMILES	PostGolgi ctrl	CYP2C19 inh	CYP2C9 inhib	CYP2C9 act	PostGolgi yeast	CYP2C19 act
O=C(c1ccccc1)N1CCN(C2CC(=O)N(CCc3ccccc3)C2=O)CC1 (stereo unspecified)	1.8	-10.0	-8.6	1.1	19.1	1.1
CCOC(=O)c1ccc(NC2c3ncccc3C(=O)N2Cc2ccc(F)cc2)cc1 (stereo unspecified)	29.2	41.0	69.9*	0.3	-0.9	0.6
C=CCSC1=N/C(=C\c2ccsc2)C(=O)S1	1.2	2.4	12.1	0.9	0.0	1
O=C(Nc1sc2c(c1C(=O)O)CCCC2)c1cccs1	4.6	-0.8	6.5	0.9	-1.6	1
COc1ccc(OC)c(S(=O)(=O)NC(C)(C)C)c1	-6.2	51.5*	19.6	0.8	4.0	0.5
COc1ccc(S(=O)(=O)NCCSCc2ccco2)cc1OC	3.6	59.6*	-124.1	2.2*	-4.2	0.4
Cn1c(Cn2c(=O)sc3ccccc32)nnc1SCC(=O)Nc1ccc(Cl)cc1	-7.5	/	/	/	-2.4	/
COc1ccc(S(=O)(=O)NCc2csc(-c3cccnc3)n2)cc1	19.1	90.6*	68.0*	0.3	-1.0	0.1
Cn1c(SCCOc2cccc(Cl)c2)nnc1-c1ccncc1	11.4	91.9*	20.6	0.8	15.3	0.1
Cc1ccc(S(=O)(=O)N(C)CC(=O)Nc2ccccc2)cc1	1.1	62.8*	-27.4	1.3	-5.5	0.4
Cc1cc(C)cc(Oc2ccc(C(F)(F)F)cc2C#N)c1	-0.8	57.5*	52.0*	0.5	-1.3	0.4
COC(=O)Cn1cc(C(=O)OC)cc(Br)c1=O	0.5	38.9	12.7	0.9	-4.5	0.6
Cc1cc(C)nc(Nc2n[nH]c(-c3ccccc3Br)n2)n1	14.2	18.5	74.4*	0.3	0.8	0.8
CCOc1ccc(CC(=O)N2CCN(c3ccc(N4CCOCC4)nn3)CC2)cc1OCC	0.7	-1.4	8.4	0.9	-2.7	1
Cc1cc(=O)[nH]c(SCC(=O)Nc2cccc3ccccc23)c1C#N	15.5	26.4	85.5*	0.1	-9.5	0.7
COc1ccc(N2C(=O)CC(Nc3ccc(C)cc3)C2=O)cc1 (stereo unspecified)	5.8	13.8	74.4*	0.3	0.8	0.9
CCCc1nn(-c2cc(Cl)ccc2OC)c2c1C(=O)CC(C)(C)C2	26.4	62.8*	66.3*	0.3	7.0	0.4
O=C(Nc1ccc2c(c1)OCCO2)C1CCN(C(=O)c2ccc(F)cc2)CC1	8.6	19.2	22.8	0.8	8.0	0.8
CCc1c(C)[nH]c2c(C)cccc2c1=O	1.2	-0.5	2.7	1	-0.6	1
Cn1c(=O)c2c(nc(Br)n2CCCc2ccccc2)n(C)c1=O	2.4	17.8	-1.7	1	-0.6	0.8
CCOCCn1c(CN(Cc2ccccc2)Cc2ccccc2)nc2c1c(=O)n(C)c(=O)n2C	24.0	76.4*	94.2*	0.1	1.8	0.2
Cc1ccc(-c2nnn(CC(=O)N(Cc3ccccc3)C(C(=O)NC3CCCC3)c3ccncc3)n2)o1 (stereo unspecified)	2.6	45.2	55.4*	0.4	-13.2	0.5
Cc1ccc(/C=C(\C#N)C(=O)Nc2c(C)cccc2C)s1	2.7	13.4	64.2*	0.4	1.4	0.9
O=C(CSc1nc2ccccc2s1)CSc1nc2ccccc2s1	2.6	-0.9	31.8	0.7	-3.8	1
CCOC(=O)C1C(=O)NC(N2CCN(Cc3ccccc3)CC2)=NC1c1ccco1 (stereo unspecified)	-3.8	-9.3	11.3	0.9	-2.6	1.1

Assay outcomes (PubChem BioAssay)
